Assay results from PubChem BioAssay.
Calls of active or inactive are those of the source. Unless noted, how the calls were made is not given here.

Assays:
[1] = tested on: Wnt5a (protein binding on small-molecule microarray); assay: small molecules binding Wnt5a protein – biophysical, small-molecule microarray, 635/667 nm fluorescence, primary screen (AID 1142); conditions: 635 nm fluorescence, higher = more signal;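 further: fluorescence read at 667 nm with signal to noise per printed feature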
[2] = ATP-based viability of Huh7 replicon cells – cell-based, CellTiter-Glo luminescence, basal, 48 h, cytotoxicity control for HCV replication inhibitor project, primary screen (AID 1143); conditions: higher = more signal, called active from +8 up or from −8 down;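 further: Huh7 hepatoma cells carrying a hepatitis C replication reporter with no stimulus; test concentration not given here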
[3] = Pseudomonas biofilm growth suppression – PAO1 strain, BacTiter-Glo luminescence, LB-PBS, primary screen (AID 1144); conditions: P. aeruginosa PAO1 biofilm, 12 h, higher = more signal
[4] = basal CRE-LacZ reporter activity in PC12 – cell-based, unstimulated, primary screen (AID 1145); conditions: no forskolin, luminescence, 4.5 h, higher = more signal, called active from +8 up or from −8 down
[5] = forskolin-driven CRE-LacZ activity in PC12 – cell-based, CRE-LacZ reporter, forskolin-stimulated, primary screen (AID 1146); conditions: luminescence, 4.5 h, higher = more signal, called active from +8 up or from −8 down;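 further: PC12 cells with 6xCRE LacZ reporter stimulated by forskolin 10 µM; beta-galactosidase reporter signal reflecting CREB driven transcription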
[6] = target: Streptavidin (Streptomyces avidinii) (UniProt P22629); assay: compounds binding control protein streptavidin – biophysical, small-molecule microarray, 635/667 nm fluorescence, artefact control for SMM compound annotation, primary screen (AID 1147); conditions: higher = more signal;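 further: signal reflects streptavidin binding to arrayed compounds as a control protein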
Streptavidin (Streptomyces avidinii), sequence (P22629 whole entry, looked up): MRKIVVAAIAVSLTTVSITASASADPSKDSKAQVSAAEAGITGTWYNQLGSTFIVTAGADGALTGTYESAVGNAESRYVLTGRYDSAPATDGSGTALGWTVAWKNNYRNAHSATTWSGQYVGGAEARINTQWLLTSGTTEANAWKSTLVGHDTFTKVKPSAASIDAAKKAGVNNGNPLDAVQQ

[7] = probe aInhba binding on compound microarray – biochemical, small-molecule microarray, 635/667 nm fluorescence, primary screen (AID 1148); conditions: higher = more signal;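 further: score merges 667nm spot fluorescence with signal-to-noise for antibody binding to printed compounds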
Torsin-1A (Homo sapiens) [8] = target: Torsin-1A (Homo sapiens) (UniProt O14656); assay: TOR1A wild-type binding on microarray – cell lysate, small-molecule microarray, lysate, 635/667 nm, primary screen (AID 1149); conditions: COS7 hTOR1A-WT lysate, 635 nm fluorescence, higher = more signal
Torsin-1A (Homo sapiens), sequence (O14656 whole entry, looked up): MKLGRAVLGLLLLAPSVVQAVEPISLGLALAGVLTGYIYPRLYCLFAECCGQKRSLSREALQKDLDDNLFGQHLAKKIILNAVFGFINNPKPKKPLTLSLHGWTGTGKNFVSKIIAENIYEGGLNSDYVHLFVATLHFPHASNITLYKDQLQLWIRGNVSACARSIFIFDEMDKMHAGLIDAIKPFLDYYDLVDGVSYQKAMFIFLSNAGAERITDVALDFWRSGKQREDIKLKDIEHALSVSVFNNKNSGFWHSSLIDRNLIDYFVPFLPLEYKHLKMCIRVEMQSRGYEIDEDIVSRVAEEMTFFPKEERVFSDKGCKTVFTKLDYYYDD

Torsin-1A (Homo sapiens) [9] = target: Torsin-1A (Homo sapiens) (UniProt O14656); assay: torsin A mutant lysate binding on microarrays – cell lysate, small-molecule microarray, COS7 lysate, 635/667 nm fluorescence, primary screen (AID 1150); conditions: COS7 hTOR1A mutant lysate, 635 nm fluorescence, higher = more signal;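 further: score pools 667 nm emission and signal to noise measuring lysate protein binding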
[10] = tested on: Sonic hedgehog protein (Shh); assay: Sonic hedgehog microarray binding compounds – biochemical, small-molecule microarray, 635/667 nm fluorescence, primary screen (AID 1151); conditions: 635 nm fluorescence, higher = more signal;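 further: Shh protein binding to compounds spotted on small-molecule microarray slides; score combines spot fluorescence intensity with signal-to-noise across triplicate slides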
[11] = optical density shifts of acrAB sulA E. coli – strain DRC41, OD650, 48 h, E. coli filamentation inducer project, primary screen (AID 1152); conditions: higher = more signal, called active from +8 up or from −8 down;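 further: E. coli MC1000 strain DRC41 lacking acrAB efflux pump and sulA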
[12] = probe aLefty1 binding on compound microarray – biochemical, small-molecule microarray, 635/667 nm fluorescence, primary screen (AID 1153); conditions: higher = more signal;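 further: score merges spot fluorescence with signal-to-noise ratio from the scanned slide images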
[13] = plasmodial surface anion channel blockers, osmotic lysis – cell-based, P. falciparum Indochina, OD700, 1 h, primary screen (AID 1154); conditions: P. falciparum Indochina infected RBC osmotic lysis, higher = more signal, called active from +8 up or from −8 down
[14] = plasmodial surface anion channel blockers, osmotic lysis – cell-based, P. falciparum Indochina, OD700, 2 h, primary screen (AID 1155);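 further: lysis reports solute entry through the parasite surface anion channel PSAC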; conditions: P. falciparum Indochina infected erythrocytes, higher = more signal, called active from +8 up or from −8 down
[15] = changes in parasitized red cell lysis, either direction – P. falciparum Indochina, OD700, 3 h, PSAC antagonist project, primary screen (AID 1156); conditions: P. falciparum-infected erythrocytes, osmotic lysis, higher = more signal, called active from +8 up or from −8 down
[16] = plasmodial surface anion channel blockers, osmotic lysis – cell-based, P. falciparum Indochina, OD700, 18 h, primary screen (AID 1157); conditions: P. falciparum Indochina infected erythrocytes, osmotic lysis OD700, 18 h; higher = more signal, called active from +8 up or from −8 down
[17] = S6 kinase pathway phospho-S6 level changes – cell-based, A549, cytoblot, luminescence, serum-stimulated, primary screen (AID 1158); conditions: 5 h, higher = more signal;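 further: serum-stimulated A549 lung adenocarcinoma cells; signal is phosphorylated S6 detected by cytoblot immunostaining with HRP secondary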
[18] = target: NADPH oxidase 2 (Homo sapiens) (UniProt P04839); assay: compounds shifting NOX2 Amplex Red fluorescence – cell-based, HEK293-NOX2, PMA-stimulated, NOX inhibitor project, primary screen (AID 1159); conditions: 45 min, higher = more signal, called active from +8 up or from −8 down; further: test concentration not given here
NADPH oxidase 2 (Homo sapiens), sequence (P04839 whole entry, looked up): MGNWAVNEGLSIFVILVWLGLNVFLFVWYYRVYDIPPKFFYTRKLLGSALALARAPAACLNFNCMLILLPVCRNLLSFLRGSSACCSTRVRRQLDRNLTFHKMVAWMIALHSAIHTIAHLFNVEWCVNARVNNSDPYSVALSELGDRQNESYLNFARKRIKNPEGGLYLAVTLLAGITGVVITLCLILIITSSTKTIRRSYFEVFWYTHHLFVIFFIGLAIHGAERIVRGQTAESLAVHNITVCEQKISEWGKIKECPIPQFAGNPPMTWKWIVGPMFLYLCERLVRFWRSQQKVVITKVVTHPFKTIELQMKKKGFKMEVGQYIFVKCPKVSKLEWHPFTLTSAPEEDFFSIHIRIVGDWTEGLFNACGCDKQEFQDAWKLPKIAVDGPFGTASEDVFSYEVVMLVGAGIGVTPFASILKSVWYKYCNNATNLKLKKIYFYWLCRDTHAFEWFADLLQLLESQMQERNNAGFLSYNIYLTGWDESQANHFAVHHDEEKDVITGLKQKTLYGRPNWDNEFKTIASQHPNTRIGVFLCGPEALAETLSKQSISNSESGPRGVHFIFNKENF

[19] = target: NADPH oxidase 4 (Homo sapiens) (UniProt Q9NPH5); assay: compounds shifting NOX4 Amplex Red fluorescence – cell-based, HEK293-NOX4, tetracycline-induced, NOX inhibitor project, primary screen (AID 1160); conditions: HEK293-NOX4, Amplex Red H2O2 fluorescence, 45 min; higher = more signal, called active from +8 up or from −8 down
NADPH oxidase 4 (Homo sapiens), sequence (Q9NPH5 whole entry, looked up): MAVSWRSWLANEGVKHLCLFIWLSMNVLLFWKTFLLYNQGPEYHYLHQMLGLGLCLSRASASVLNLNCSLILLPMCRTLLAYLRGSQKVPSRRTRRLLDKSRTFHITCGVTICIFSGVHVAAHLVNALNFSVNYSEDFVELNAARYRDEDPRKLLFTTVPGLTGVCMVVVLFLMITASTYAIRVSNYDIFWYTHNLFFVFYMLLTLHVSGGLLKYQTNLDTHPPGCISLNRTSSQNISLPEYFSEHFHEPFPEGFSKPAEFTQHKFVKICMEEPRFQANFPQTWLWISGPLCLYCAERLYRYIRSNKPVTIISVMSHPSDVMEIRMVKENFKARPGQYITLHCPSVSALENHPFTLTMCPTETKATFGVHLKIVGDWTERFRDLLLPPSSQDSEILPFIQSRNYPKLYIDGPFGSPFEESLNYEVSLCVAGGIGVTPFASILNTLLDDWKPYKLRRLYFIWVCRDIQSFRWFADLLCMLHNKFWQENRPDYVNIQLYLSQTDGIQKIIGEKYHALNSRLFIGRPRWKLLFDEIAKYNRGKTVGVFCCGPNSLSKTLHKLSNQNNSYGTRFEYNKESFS

[20] = target: NADPH oxidase 5 (Homo sapiens) (UniProt Q96PH1); assay: compounds shifting NOX5 Amplex Red fluorescence – cell-based, HEK293-NOX5, NOX inhibitor project, primary screen (AID 1161); conditions: HEK293-NOX5, ionomycin, 45 min, higher = more signal
NADPH oxidase 5 (Homo sapiens), sequence (Q96PH1 whole entry, looked up): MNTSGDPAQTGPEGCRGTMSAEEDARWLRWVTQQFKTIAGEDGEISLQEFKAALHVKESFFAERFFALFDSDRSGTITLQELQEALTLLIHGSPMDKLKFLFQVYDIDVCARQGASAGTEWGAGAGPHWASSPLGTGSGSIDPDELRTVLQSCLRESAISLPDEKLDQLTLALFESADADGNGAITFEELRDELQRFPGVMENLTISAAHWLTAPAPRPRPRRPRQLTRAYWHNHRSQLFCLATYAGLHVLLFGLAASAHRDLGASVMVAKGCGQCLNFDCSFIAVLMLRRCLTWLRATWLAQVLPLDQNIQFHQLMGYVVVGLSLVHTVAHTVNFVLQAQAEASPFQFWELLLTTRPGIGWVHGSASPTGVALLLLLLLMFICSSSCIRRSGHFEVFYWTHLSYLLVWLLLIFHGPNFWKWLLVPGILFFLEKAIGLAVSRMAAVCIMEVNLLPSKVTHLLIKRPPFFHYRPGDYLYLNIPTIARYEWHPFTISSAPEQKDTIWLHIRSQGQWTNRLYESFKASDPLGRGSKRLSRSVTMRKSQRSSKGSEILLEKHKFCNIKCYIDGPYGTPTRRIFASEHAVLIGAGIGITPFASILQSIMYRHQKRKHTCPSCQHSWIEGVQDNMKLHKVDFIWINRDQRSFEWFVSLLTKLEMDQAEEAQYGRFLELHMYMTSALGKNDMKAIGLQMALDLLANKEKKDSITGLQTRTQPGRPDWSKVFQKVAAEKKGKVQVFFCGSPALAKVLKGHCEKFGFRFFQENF

Row | Compound | composite z-score [1] | z-score [2] | z-score [3] | z-score [4] | z-score [5] | composite z-score [6] | composite z-score [7] | composite z-score (Torsin-1A (Homo sapiens) [8]) | composite z-score (Torsin-1A (Homo sapiens) [9]) | composite z-score [10] | z-score [11] | composite z-score [12] | z-score [13] | z-score [14] | z-score [15] | z-score [16] | z-score [17] | z-score [18] | z-score [19] | z-score [20]
1 | COc1cc(CO)cc(I)c1O[C@H]1C=C(C(=O)NCCO)C[C@@H](N(CCc2cccc(F)c2)C(=O)CCC2CCCC2)[C@@H]1O | 1.38 | -6.09 (inactive) | -0.986 (inactive) | 6.93 (inactive) | -0.374 (inactive) | 0.628 | 0.0872 | 0.727 | 1.26 | 1.89 | -0.429 (inactive) | 0.437 | 16.3 (active) | 3.94 (inactive) | 4.42 (inactive) | 1.53 (inactive) | -0.165 | 1.47 (inactive) | 0.145 (inactive) | -2.23
2 | CC(C)(C)OC(=O)CC[C@]1(C(=O)NCC(O)CO)N=C(c2ccc(OCCCO)cc2)O[C@H]1c1ccccc1CN=[N+]=[N-] (stereo not given in full) | 0.921 | 0.168 (inactive) | -1.35 (inactive) | 0.0594 (inactive) | -0.209 (inactive) | 1.63 | 0.496 | 0.399 | 2.06 | -0.535 | -0.207 (inactive) | 0.975 | 17.2 (active) | 2.39 (inactive) | 0.471 (inactive) | 0.297 (inactive) | -0.832 | 1.38 (inactive) | 1.57 (inactive) | 2.2
3 | [N-]=[N+]=NCc1ccccc1C[C@]1(C(=O)N2CCOCC2)N=C(c2ccc(OCCCO)cc2)O[C@H]1c1ccccc1 | 0.258 | -5.35 (inactive) | -0.764 (inactive) | 0.391 (inactive) | -1.5 (inactive) | 0.981 | 0.0091 | 0.0039 | 0.348 | -0.147 | 1.07 (inactive) | 0.208 | 29.4 (active) | 24.2 (active) | 0.785 (inactive) | 1.5 (inactive) | 1.57 | -1.95 (inactive) | -0.399 (inactive) | -1.32
4 | O=C1C2C=CC(C(O)CCc3ccccc3)N(Nc3ccccc3)C2C(=O)N1c1ccccc1 (stereo not given) | 0.742 | 0.267 (inactive) | -0.857 (inactive) | 0.819 (inactive) | -0.0219 (inactive) | 2.32 | 0.372 | 0.143 | 0.82 | -0.365 | -1.7 (inactive) | 0.767 | 1.9 (inactive) | 1.32 (inactive) | 0.624 (inactive) | 1.42 (inactive) | -1.06 | -1.26 (inactive) | -5.33 (inactive) | -1.45
5 | O=C1O[C@H](c2ccccc2)[C@H](c2ccccc2)N2[C@H]1[C@@H](C(=O)N1CCCCCCC1)[C@]1(C(=O)Nc3ccc(C#CC4=CCCCC4)cc31)[C@H]2c1ccc(O)cc1 | 2.45 | -5.14 (inactive) | -1.54 (inactive) | -1.43 (inactive) | -0.464 (inactive) | 4.23 | 1.98 | 3.97 | 3.82 | 2.29 | -0.306 (inactive) | 3.07 | 0.123 (inactive) | -0.131 (inactive) | 0.0311 (inactive) | 0.482 (inactive) | -0.0408 | 0.855 (inactive) | 0.494 (inactive) | 0.322
6 | CCCCN1CC=CC23O[C@@H]4/C=C\CCCOC(=O)C4[C@H]2C(=O)N(C(C)CO)[C@@H]3C1=O (stereo not given in full) | -0.286 | 0.33 (inactive) | -1.35 (inactive) | -0.907 (inactive) | -0.679 (inactive) | -0.559 | -0.05 | -0.534 | -0.804 | 0.732 | 0.65 (inactive) | -0.206 | 1.43 (inactive) | 1.06 (inactive) | 1.96 (inactive) | 0.405 (inactive) | 0.199 | 0.889 (inactive) | 0.124 (inactive) | 1.5
7 | COc1ccc(C(O)C2C=CC3C(=O)N(c4ccccc4)C(=O)C3N2Nc2ccccc2)c2ccccc12 (stereo not given) | 0.145 | -2.42 (inactive) | -1.12 (inactive) | 0.24 (inactive) | 1.79 (inactive) | 0.632 | 0.382 | -0.175 | 0.15 | -0.506 | -0.831 (inactive) | 0.318 | 6.65 (inactive) | 1.75 (inactive) | 0.303 (inactive) | 1.34 (inactive) | -0.654 | -1.48 (inactive) | -3.15 (inactive) | -2.57
8 | CC(C)[C@H]1COC(=O)N1C(=O)[C@H]1[C@@H](c2ccccc2)N(c2ccccc2)O[C@@H]1C | 0.138 | -0.917 (inactive) | -1.33 (inactive) | 0.493 (inactive) | -0.688 (inactive) | 0.465 | -0.0989 | 0.167 | 0.624 | 0.506 | 1.46 (inactive) | -0.147 | 0.744 (inactive) | 0.233 (inactive) | -0.648 (inactive) | 0.206 (inactive) | 0.958 | -0.515 (inactive) | -0.138 (inactive) | -2.5
